# PubChem BioAssay AID431 (Sanford-Burnham Center for Chemical Genomics, 2006)
# In all, about 63,000 compounds went through this assay and about 1,100 (1.7%) were called active. The sample holds actives, similar compounds and a random draw of the others, so the mix is not that of the screen. Measured potencies and affinities stand elsewhere. A number with no mark means an inactive call.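 How the source made its calls: active means compounds whose percent cytotoxicity in the single-dose primary screen, scaled between solvent and toxic-drug controls, exceeds 50; inactive means the rest.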
# Assay: viability loss of HPDE-C7K cells – cell-based, fluorescence, HTS, primary screen (AID 431);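 further: 0% = DMSO solvent wells and 100% = doxorubicin-treated wells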
# Conditions: HPDE-C7K KRASV12 cells, Alamar Blue viability, 48 h; at 10 µM; active compounds read high
row,Compound,cytotoxicity
1,CCCC(=O)Nc1cc(-c2nn(C)c(=O)c3ccccc23)ccc1N1CCCCC1,-4.5%
2,CC(=O)Nc1cc2c(cc1C(=O)C(C)C)OCCO2,-0.7%
3,O=C(CSc1nnc(Cc2ccccc2)o1)Nc1ccc(Br)cn1,-11.2%
4,Cc1cccn2c(=O)c3cc(C(=O)NCCN4CCOCC4)c(=N)n(CCc4ccccc4)c3nc12,10.9%
5,N#CC1=C2SCC(O)(c3ccccc3)N2C(=O)CC1c1ccccc1 (stereo not drawn),65.7% (active)
6,COc1ccc(Cn2c(-c3ccco3)nc3oc4ccccc4c(=O)c3c2=O)cc1,8.5%
7,CCCc1ccc(Oc2cn[nH]c2-c2ccc(O)cc2O)cc1,29.1%
8,CC1(C)CC(=O)C2=C(C1)OC(N)=C(C#N)C2c1cccc(OC(=O)c2ccco2)c1 (stereo not drawn),-2.4%
9,Cc1cc(-c2cc(-c3ccc(Cl)cc3)nc(N)c2C#N)co1,92% (active)
10,OCCNCC(O)Cn1ccc2ccccc21 (stereo not drawn),-4.4%
11,C=CCOC(=O)c1[nH]c2c(c1C)C(=O)CC(c1cc(OC)c(OC)c(OC)c1)C2 (stereo not drawn),-9.9%
12,COc1ccc(CCNC(=O)c2cnccn2)cc1,-0.7%
13,O=C(C1CCN(S(=O)(=O)c2cccc3cccnc23)CC1)N1CCN(C2CCCCC2)CC1,8.4%
14,Cc1[nH]nc2c1C(c1ccc(F)cc1)C(C#N)=C(N)O2 (stereo not drawn),-10.6%
15,COc1ccc(OC)c(S(=O)(=O)N2CCc3ccccc32)c1,18.5%
16,Cc1ccc2c(c1)[nH]c1c(=O)n(CCCN3CCOCC3)cnc12,-20.9%
17,OC(CCN1CCCC1)(c1ccccc1)C1CCCCC1 (stereo not drawn),28.9%
18,Cc1nc(SCC(=O)N2CCN(c3ccccc3)CC2)c2oc3ccccc3c2n1,54.9% (active)
19,O=C(CCN1CCN(c2ccccc2F)CC1)Nc1ccccc1F,-5.4%
20,COc1ccccc1NC(=O)N(Cc1ccco1)Cc1cc2ccc(C)c(C)c2[nH]c1=O,63.7% (active)
21,CNCCCC1c2ccccc2C=Cc2ccccc21,10.4%
22,Cc1nnc(SCC(=O)n2c3c(c4ccccc42)CCCC3)s1,6.2%
23,O=C(CSc1nc2ccccc2c(=O)n1C1CC1)NCc1ccccc1,3.5%
24,CC1CCCCN1S(=O)(=O)c1ccc2c(c1)oc(=O)n2CC(=O)O (stereo not drawn),-0.1%

row,Compound,cytotoxicity
1,CCCCCCOc1ccc(C(=O)n2cnc(N)n2)cc1,82.6% (active)
2,CCOC(=O)Nc1cc(=O)c2ccccc2o1,38.2%
3,Cc1nc(NC2=NCN(Cc3cccnc3)CN2)nc2ccccc12,6.2%
4,CCOC(=O)NC(Nc1ncccn1)(C(F)(F)F)C(F)(F)F,-17.3%
5,COc1ccc(C(=O)Oc2c(CN3CCOCC3)cc(Cl)c3cccnc23)cc1OC,13.7%
6,Cc1cccc2cc(CN(CC3CCCO3)C(=O)c3ccncc3)c(=O)[nH]c12 (stereo not drawn),7.7%
7,COc1ccc(NC(=O)C2CC2)cc1-n1cnnn1,-12.2%
8,O=C(O)CSc1nnc(-c2ccccc2)o1,19.6%
9,O=C(CCCSc1nc2ccccc2s1)NCc1ccco1,5.8%
10,N#CCCCSc1nnc(-c2ccc(Cl)cc2)n1-c1ccccc1,-16.4%
11,O=c1oc(-c2cccs2)nc2sc3c(c12)CCCCC3,43.5%
12,COc1ccccc1-c1cc(C(F)(F)F)nc(N2CCCC2)n1,-16.5%
13,CCOC(=O)c1cnn(-c2ccccc2)c1NC(=O)c1cccs1,0.1%
14,O=S(=O)(Nc1cccc2ncccc12)c1cccs1,25.3%
15,COCCn1c(N)c(C(=O)NCC2CCCO2)c2nc3ccccc3nc21 (stereo not drawn),15.6%
16,O=C(NC1CCN(C(=O)N2c3ccccc3Sc3ccccc32)CC1)c1ccco1,-3.7%
17,CCc1c(C)nc2cc(-c3ccc(OC)c(OC)c3)nn2c1N1CCCC1,19.1%
18,Cc1cc(NCCCN2CCOCC2)n2ncc(-c3ccc(Cl)cc3)c2n1,23.7%
19,Cc1ccc(S(=O)(=O)NC(C)C(=O)NC2CCCCCC2)cc1 (stereo not drawn),1%
20,CCOc1cc(C2c3c(n[nH]c3C)C(=O)N2c2ccc(Br)cc2)ccc1O (stereo not drawn),21.7%
21,CCCSc1nnc(NC(=O)Nc2ccccc2)s1,-9.2%
22,O=C(CC12CC3CC(CC(C3)C1)C2)N1CCOCC1,-7.8%
23,c1coc(-c2nc(-c3ccco3)c(-c3ccco3)nc2-c2ccco2)c1,-1.8%
24,Nc1nc(NC(=O)c2ccco2)nn1-c1ccccc1,4.5%
